Screen size: about 340,000 compounds; about 6,900 (2%) were called active. What follows is part of a selection rich in actives, with near analogues and random picks from the rest. Values without a mark were called inactive. No stated cut-off is given here; in the data, active means inhibition above about 30%; inactive means below that, where a call was filed.

D(2) dopamine receptor (Homo sapiens), sequence (P14416 whole entry, looked up): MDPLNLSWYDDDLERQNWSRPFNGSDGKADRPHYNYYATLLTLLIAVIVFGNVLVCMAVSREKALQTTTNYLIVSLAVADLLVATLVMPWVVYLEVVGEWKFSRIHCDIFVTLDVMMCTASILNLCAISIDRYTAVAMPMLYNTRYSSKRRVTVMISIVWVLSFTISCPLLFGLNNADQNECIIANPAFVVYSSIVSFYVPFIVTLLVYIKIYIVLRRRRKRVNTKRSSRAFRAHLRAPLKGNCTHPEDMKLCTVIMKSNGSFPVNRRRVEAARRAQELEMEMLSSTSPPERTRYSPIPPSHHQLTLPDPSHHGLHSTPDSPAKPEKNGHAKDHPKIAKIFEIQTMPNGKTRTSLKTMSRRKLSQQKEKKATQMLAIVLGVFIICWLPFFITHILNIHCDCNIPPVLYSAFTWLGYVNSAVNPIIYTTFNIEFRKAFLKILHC

This assay concerns the target D(2) dopamine receptor (Homo sapiens) (UniProt P14416). Put plainly: HTS Assay for Allosteric Antagonists of the Human D2 Dopamine Receptor: Primary Screen for Antagonists. Further: 0% is about no effect. The settings on record: HEK293 TREx D2 cells, calcium flux, dopamine EC80; at 10 µM; stronger effect = higher value. A digest of the protocol:
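Tetracycline-induced HEK293 T-REx cells expressing D2 force-coupled to calcium signalling were dye-loaded, exposed to compound for 180 s, then challenged with an EC80 of dopamine; calcium flux was followed kinetically for a further 180 s.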
Turning to `COc1ccc(-c2cc(C(=O)N(C)CC(=O)Nc3ccccc3Cl)c3ccccc3n2)cc1OC`, the inhibition was 1.05%.

With `O=C(CN1C(=O)CCC1=O)Nc1ccc(S(=O)(=O)N2CCOCC2)cc1`, the inhibition was 10.1%. Next, `CC(C(=O)NC1CCCC1)N1CCN(S(=O)(=O)c2ccccc2Cl)CC1` (stereo not drawn): 10.1%; `CC(Oc1ccc(F)cc1)C(=O)Nc1cc(S(=O)(=O)N2CCOCC2)ccc1N1CCN(C)CC1` (stereo not drawn): -1.88%.

For `CCCCc1ccc(NC(=O)CN2C(=O)NC(Cc3ccccc3)C2=O)cc1` (stereo not drawn), the inhibition is 16.7%. As to `CC(C)OP(=O)(OC(C)C)C(Nc1ccccc1)c1cccc([N+](=O)[O-])c1` (stereo not drawn), the inhibition was 4.68%. Regarding `O=C(CCC(=O)c1cccs1)NC1CCCCCC1`, the inhibition was -3.48%. Next, `Cc1cc(C)cc(-c2nnc(SCC(=O)NC3CC3)o2)c1`: 5.88%. On to `Cc1ccc(C(C)(C)C)c(OCCCCN2CCCC2)c1`, for which the inhibition is 31% (active). Consider `COc1ccccc1C(=O)NCC(=O)NCCSc1ccc(Br)cc1`, for which the inhibition is -18.2%. On to `Cc1cc(S(=O)(=O)NC2CCCCC2)ccc1OCC(=O)NCc1cccnc1`, for which the inhibition was -3.46%. Next, `COc1ccc(C)cc1NC(=O)CSc1nnc2ccc(-c3ccccn3)nn12`: 24.5%; `Cc1ccc(S(=O)(=O)N2CCCCC2)cc1NC(=O)[C@@H]1CCCN1C(=O)c1cccs1`: -14.3%. With `O=C(CSc1nnc(N2CCOCC2)n1-c1cccc(F)c1)N1CCN(c2ccccn2)CC1`, the inhibition was 4.3%.

With `COc1ccc(Cn2nnc3c(=O)[nH]c(C4CCN(C(=O)c5ccccc5Cl)CC4)nc32)cc1`, the inhibition was 5.81%. As to `COc1ccc(Cc2nnc(NC(=O)c3cc(OC)c(OC)c(OC)c3)s2)cc1OC`, the inhibition was 34.9% (active).

As to `CCOC(=O)C1CCCN(C(=O)c2ccc(C)c(S(=O)(=O)N3CCCCC3)c2)C1` (stereo not drawn), the inhibition was -2.03%. On to `NC(=O)CSc1c[nH]c2ccccc12`, for which the inhibition was -9.76%. As to `Oc1ccc(CN2CCN(c3ncccn3)CC2)cc1`, the inhibition is 84.3% (active). In the case of `CC(C)CCN1CCN(Cc2ccc(C(F)(F)F)cc2)CC1CCO` (stereo not drawn), the inhibition is 14.1%. For the compound `COc1ccc(C(=O)NCc2ccc(Cl)cc2)cc1S(=O)(=O)N1CCCC1`, the inhibition was -28.1%. Turning to `CCN(c1ccccc1)S(=O)(=O)c1cc(C(=O)NCc2ccccn2)ccc1C`, the inhibition was -6.91%. As to `COc1ccccc1NS(=O)(=O)c1ccc(C(=O)N2CCN(c3ccccc3O)CC2)cc1`, the inhibition is -20.7%.

For the compound `CC(C)Oc1ccc(S(=O)(=O)N2CCOCC2)cc1NC(=O)C1CCCC1`, the inhibition is -5.29%.

On to `Cc1cccc(NS(=O)(=O)c2cccc(C(=O)NNC(=O)c3ccccc3O)c2)c1`, for which the inhibition was -12.1%. The same measure for `CC1CCCC(NC(=O)c2cc(S(=O)(=O)N3CCCCC3)ccc2Cl)C1C` (stereo not drawn): -4.83%; for `CN(C)CCOC(=O)C(c1ccccc1)C1(O)CCCC1` (stereo not drawn): 58.6% (active). In the case of `CCN(CC(=O)Nc1c(F)cccc1F)C(=O)C1CCC1`, the inhibition was -5.66%. With `Cc1cc(C(=O)CCC(=O)NNC(=O)c2ccccc2O)c(C)s1`, the inhibition was 19.4%. On to `Cc1c(C(=O)NC2CCCCC2)oc2ccccc12`, for which the inhibition was 15.1%.

Turning to `Cc1ccc(OCCNC(=O)CCNS(=O)(=O)c2ccc(Br)cc2)cc1`, the inhibition was 23.7%. Consider `COc1ccc(CNC(=O)CN2C(=O)NC3(CCCc4sccc43)C2=O)cc1` (stereo not drawn), for which the inhibition was 2.45%. On to `C=CCc1ccc(OCC(O)CN2CCN(Cc3ccccc3)CC2)c(OC)c1` (stereo not drawn), for which the inhibition was 0.147%.

Consider `CC(C)N(C(=O)Cn1cc(SCC(=O)N2CCCC2)c2ccccc21)C(C)C`, for which the inhibition was 13.5%. Consider `N#Cc1cccc(NC(=O)C2CCCN(C(=O)c3ccc(Cl)cc3)C2)c1` (stereo not drawn), for which the inhibition is 19.5%.

`Cc1ccc(CN2CCN(c3ncccn3)CC2)c(C)c1`: the inhibition is 80% (active). `COc1ccc(N2CCN(Cc3nnc(-c4ccccc4)o3)CC2)cc1`: the inhibition was 9.11%. In the case of `CC(C)(C)OC(=O)N/N=C/c1cn(-c2ccccc2)nc1-c1cccnc1`, the inhibition is -2.64%.

Take `COC(=O)Cc1cc(=O)n(-c2nc3ccccc3s2)[nH]1`: the inhibition is 36.2% (active). With `Cc1ccc(C(=O)OCC(=O)Nc2ccc(Cl)cn2)cc1S(=O)(=O)N1CCOCC1`, the inhibition was -15.2%. As for `COc1cc([N+](=O)[O-])ccc1NC(=O)COC(=O)CCOc1ccc(C)cc1`, the inhibition is -25.8%. For the compound `COc1ccc(S(=O)(=O)Nc2cc(C)on2)cc1NC(C)=O`, the inhibition was 15.7%. Regarding `CC1CC(C)CN(CC(=O)Nc2ccc(S(N)(=O)=O)cc2)C1` (stereo not drawn), the inhibition was -1.67%. Consider `C/C(N)=C(/C#N)C(=O)COC(=O)CNS(=O)(=O)c1ccc(C)cc1`, for which the inhibition was 12.5%.

`CCOC(=O)C1=C(c2ccc(OC)cc2)C(=O)c2ccccc2C1=O`: the inhibition is -4.28%. For `CN(c1cccc(NC(=O)Nc2ccc(Cl)cc2)c1)S(C)(=O)=O`, the inhibition was 4.52%.

For `N#Cc1ccc(COC(=O)Cn2nnc(-c3ccccc3)n2)cc1`, the inhibition is 32.5% (active). As to `COC(=O)C1=CO[C@@H](O[C@@H]2O[C@H](CO)[C@@H](O)[C@H](O)[C@H]2O)C2C1C[C@H](O)[C@@H]2C` (stereo partly drawn), the inhibition is -6.47%. With `O=C(NC1CCCCC1)c1cc(C2CC2)on1`, the inhibition was -9.03%. Next, `CCC[C@H]1CCCC/C=C\CCCC(=O)OCCN1C(=O)OC(C)(C)C`: -5.66%; `CC(=O)C1=C(C)NC2=C(C(=O)CC(C)(C)C2)C1C` (stereo not drawn): 34% (active).

On to `O=C(CN1CCC(O)(c2ccccc2)CC1)Nc1ccc2c(c1)OCCO2`, for which the inhibition was 94.9% (active).

With `O=C(/C=C/c1cccc([N+](=O)[O-])c1)OCC(=O)N1CCOCC1`, the inhibition is 13.9%. The same measure for `CCCCOC(=O)c1[nH]c(C)c(C(=O)OC)c1C`: -12.8%. As to `Cc1ccccc1N1CCN(CCCN2C(=O)C3CCCCN3C2=O)CC1` (stereo not drawn), the inhibition is -27.4%. With `CCOC(=O)N1CCN(Cc2nc3cc(NC(C)=O)ccc3n2C)CC1`, the inhibition is 31.3% (active). The same measure for `COc1ccccc1NC(=O)CSc1nnc(C)n1CC1CCCO1` (stereo not drawn): -14.5%; for `COc1ccccc1NC(=O)COC(=O)COc1ccccc1F`: -3.39%; for `O=C(Nc1ccc2c(c1)OCO2)C1CC1(Cl)Cl` (stereo not drawn): 4.68%.

Consider `CC(C)c1ccc(OCC(O)Cn2cnc3ccccc32)cc1` (stereo not drawn), for which the inhibition is 5.76%.

As for `NS(=O)(=O)c1ccc(NC(=O)COC(=O)c2ccco2)cc1`, the inhibition was 38.5% (active). The same measure for `CC(C)N(C(=O)CSc1nnc(NC2CC2)s1)c1ccccc1`: -9.12%; for `CN(CC(=O)Nc1ccc(F)cc1)CC(=O)Nc1ccc(Cl)c(S(=O)(=O)N2CCOCC2)c1`: -2.29%; for `CC(=C/c1ccccc1)/C=N/NC(=O)c1cc(C)oc1C`: 36.9% (active). Turning to `Cc1ccc(C(=O)Nc2ncccc2C)cc1S(=O)(=O)N1CCOCC1`, the inhibition is -29.3%. Turning to `N/C(=N\OC(=O)N1c2ccccc2Sc2ccccc21)c1ccc(Br)cc1`, the inhibition is -13.7%. With `CC(=O)c1c(C)[nH]c(C(=O)OCC(=O)Nc2c(C)cccc2C)c1C`, the inhibition was -33.4%.

On to `COc1ccc(NC(=O)NC2CC3CCCC(C2)N3Cc2ccccc2)cc1` (stereo not drawn), for which the inhibition is 46% (active). Regarding `CCCc1nc2ccccc2c(C(=O)OCc2nnc(-c3cc(OC)c(OC)c(OC)c3)o2)c1CC`, the inhibition is 38% (active). Turning to `CCc1noc(C)c1C(=O)N1CCN(S(=O)(=O)c2cccc(C(F)(F)F)c2)CC1`, the inhibition is -22.3%. The same measure for `CC(=O)Nc1ccc(NC(=O)C(C)OC(=O)c2ccccc2C(=O)c2ccc(Cl)c([N+](=O)[O-])c2)cc1` (stereo not drawn): 36.3% (active). For the compound `COc1ccccc1NC(=O)CN(c1ccccc1OC)S(=O)(=O)c1ccccc1`, the inhibition is -0.319%. As for `O=S(=O)(O)Oc1c[nH]c2ccccc12`, the inhibition was 19.7%. On to `CCN1CCN(C(=O)N[C@@H](C(=O)N[C@@H]2C(=O)N3C(C(=O)O)=C(CSc4nnnn4C)CS[C@H]23)c2ccc(O)cc2)C(=O)C1=O`, for which the inhibition was -6.07%. Turning to `O=C(c1cc(-c2ccco2)nc2ccccc12)N(Cc1nnc(-c2ccc(Cl)cc2)o1)C1CC1`, the inhibition was -3.48%. Next, `O=C(N/N=C/c1coc2ccccc2c1=O)c1cc2ccccc2o1`: -7.75%; `O=C(Nc1ccon1)c1cccc(Cl)c1`: 18.9%; `COc1cc2[nH]c(=O)n(CCC(=O)NC3CCN(Cc4ccccc4)CC3)c(=O)c2cc1OC`: -8.24%. `O=C1C2CCCN2C(=O)N1CCCCN1CCN(c2cccc(C(F)(F)F)c2)CC1` (stereo not drawn): the inhibition is 106% (active). In the case of `Cc1ccc(S(=O)(=O)N2CCCCC2)cc1C(=O)N(C)CC(=O)Nc1cccc(F)c1`, the inhibition was 31.6% (active). Take `COC(c1ccccc1)c1nnc(CCC(=O)N2CCN(CCOc3ccccc3)CC2)o1` (stereo not drawn): the inhibition is -8.4%. `CCOc1ccc(C(=O)CCC(=O)NC2=NCCS2)cc1`: the inhibition was -11.7%.

Take `COc1ccccc1N1CCN(Cc2ccc(OC)c3ccccc23)CC1`: the inhibition is 72.3% (active). In the case of `COC(=O)CNS(=O)(=O)c1ccc(OC)cc1`, the inhibition is 6.78%. Take `Cc1ccc(N2C(=O)C3C4C=CC(CC4)C3C2=O)cc1Br` (stereo not drawn): the inhibition was 54.9% (active). Regarding `CCOC(=O)C1CCCN(Cc2nc(N)nc(Nc3ccc(C)cc3)n2)C1` (stereo not drawn), the inhibition was 12.9%. Next, `COc1ccc(CN2CCN(Cc3ccc(OC)c(OC)c3OC)CC2)cc1`: -16%.

Turning to `COc1ccc(CNC(=O)C(C)NCc2ccccc2Cl)cc1` (stereo not drawn), the inhibition was 2.26%.

A word on the inhibition: it is the drop in the measured response relative to a control, in per cent.
